# Results reported in paper PMC7862700, “An all-to-all approach to the identification of sequence-specific readers for epigenetic DNA modifications on cytosine”.
# Tests used:
# Assay in all cases: DAPPL (digital affinity profiling via proximity ligation, sequencing); 10 mM Tris-HCl pH 7.5, 50 mM NaCl, 1 mM DTT, 4% glycerol, room temperature, 30 min; GST-TFs on glutathione beads, 16-mer random dsDNA library, 0.1% formaldehyde crosslink after washing; high values mean tight binding
# FLI1 = biological target: T1, FLI1 (Homo sapiens, UniProt Q01543 1-452); settings: protein: recombinant; tags: N-terminal GST; dsDNA, one strand shown
# T1 sequence: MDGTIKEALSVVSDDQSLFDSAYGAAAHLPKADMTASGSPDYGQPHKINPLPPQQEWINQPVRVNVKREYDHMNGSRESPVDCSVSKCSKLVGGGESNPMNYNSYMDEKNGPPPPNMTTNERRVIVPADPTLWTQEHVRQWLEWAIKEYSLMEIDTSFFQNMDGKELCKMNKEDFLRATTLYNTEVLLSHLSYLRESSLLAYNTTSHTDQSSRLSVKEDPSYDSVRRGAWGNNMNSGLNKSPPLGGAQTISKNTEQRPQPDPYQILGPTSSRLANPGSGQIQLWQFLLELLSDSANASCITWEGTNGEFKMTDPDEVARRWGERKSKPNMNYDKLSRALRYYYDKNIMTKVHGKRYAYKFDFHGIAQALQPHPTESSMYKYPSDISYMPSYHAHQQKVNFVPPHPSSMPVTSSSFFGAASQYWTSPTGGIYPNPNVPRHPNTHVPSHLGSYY
# Outline: (§1)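 Human transcription factors fused to GST were expressed in yeast, captured on glutathione beads, given DNA barcodes and pooled with a GST-only negative control. Pools were incubated with 200 nmole of a 16-mer random double-stranded DNA library in Tris/NaCl/DTT/glycerol buffer at room temperature for 30 min. They were then washed, crosslinked with 0.1% formaldehyde, proximity-ligated (BsaI/T4 ligase, 1 h, 37 °C), PCR-amplified and sequenced on an Illumina NextSeq500. Binding signal is each 6-mer's read frequency for a factor divided by its frequency for the GST control.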
# ELK1 = biological target: T2, ELK1 (Homo sapiens, UniProt P19419 1-428); settings: protein: recombinant; tags: N-terminal GST; dsDNA, one strand shown
# T2 sequence: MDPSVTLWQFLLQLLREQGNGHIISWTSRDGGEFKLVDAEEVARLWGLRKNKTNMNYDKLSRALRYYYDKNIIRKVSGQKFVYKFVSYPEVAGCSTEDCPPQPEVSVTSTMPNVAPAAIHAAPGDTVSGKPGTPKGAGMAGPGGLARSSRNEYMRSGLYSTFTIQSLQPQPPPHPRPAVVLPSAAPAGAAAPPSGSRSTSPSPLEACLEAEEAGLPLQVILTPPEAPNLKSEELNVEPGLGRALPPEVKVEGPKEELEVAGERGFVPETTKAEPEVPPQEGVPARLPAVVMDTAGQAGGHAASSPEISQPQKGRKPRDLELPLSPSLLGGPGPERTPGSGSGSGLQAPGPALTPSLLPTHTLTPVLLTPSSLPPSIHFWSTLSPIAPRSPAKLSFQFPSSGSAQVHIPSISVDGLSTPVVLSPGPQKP
# Outline: as §1
# GABPA = biological target: T3, GABPA (Homo sapiens, UniProt Q06546 1-454); settings: protein: recombinant; tags: N-terminal GST; dsDNA, one strand shown
# T3 sequence: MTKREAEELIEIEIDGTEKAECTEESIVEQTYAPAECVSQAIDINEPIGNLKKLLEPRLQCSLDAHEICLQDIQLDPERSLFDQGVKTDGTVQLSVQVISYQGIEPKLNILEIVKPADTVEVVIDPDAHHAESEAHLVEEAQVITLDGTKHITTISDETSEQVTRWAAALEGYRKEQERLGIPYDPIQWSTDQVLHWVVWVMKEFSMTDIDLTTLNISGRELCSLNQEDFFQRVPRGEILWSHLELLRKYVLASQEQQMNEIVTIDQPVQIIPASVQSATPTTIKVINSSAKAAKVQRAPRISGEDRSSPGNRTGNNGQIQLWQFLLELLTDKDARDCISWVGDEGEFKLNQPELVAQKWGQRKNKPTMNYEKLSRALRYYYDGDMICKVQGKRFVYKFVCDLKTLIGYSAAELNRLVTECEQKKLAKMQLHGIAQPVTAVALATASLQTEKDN
# Outline: as §1
# ERG = biological target: T4, ERG (Homo sapiens, UniProt P11308 1-479); settings: protein: recombinant; tags: N-terminal GST; dsDNA, one strand shown
# T4 sequence: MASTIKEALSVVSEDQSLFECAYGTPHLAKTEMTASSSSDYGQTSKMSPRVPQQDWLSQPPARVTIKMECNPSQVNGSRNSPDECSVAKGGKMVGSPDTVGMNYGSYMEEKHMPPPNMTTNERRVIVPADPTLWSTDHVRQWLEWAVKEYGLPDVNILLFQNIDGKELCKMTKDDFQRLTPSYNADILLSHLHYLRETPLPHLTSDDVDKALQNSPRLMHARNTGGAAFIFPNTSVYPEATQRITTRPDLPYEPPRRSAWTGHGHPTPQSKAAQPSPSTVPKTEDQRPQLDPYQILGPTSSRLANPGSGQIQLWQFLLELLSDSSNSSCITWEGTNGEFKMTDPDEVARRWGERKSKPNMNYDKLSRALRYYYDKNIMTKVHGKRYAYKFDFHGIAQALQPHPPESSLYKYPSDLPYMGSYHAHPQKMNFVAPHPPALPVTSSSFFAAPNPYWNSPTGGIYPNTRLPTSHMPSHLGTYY
# Outline: as §1
# ELF1 = ELF1 (Homo sapiens, UniProt P32519 1-619); settings: protein: recombinant; tags: N-terminal GST; dsDNA, one strand shown
# Chain of ELF1 (P32519 whole entry): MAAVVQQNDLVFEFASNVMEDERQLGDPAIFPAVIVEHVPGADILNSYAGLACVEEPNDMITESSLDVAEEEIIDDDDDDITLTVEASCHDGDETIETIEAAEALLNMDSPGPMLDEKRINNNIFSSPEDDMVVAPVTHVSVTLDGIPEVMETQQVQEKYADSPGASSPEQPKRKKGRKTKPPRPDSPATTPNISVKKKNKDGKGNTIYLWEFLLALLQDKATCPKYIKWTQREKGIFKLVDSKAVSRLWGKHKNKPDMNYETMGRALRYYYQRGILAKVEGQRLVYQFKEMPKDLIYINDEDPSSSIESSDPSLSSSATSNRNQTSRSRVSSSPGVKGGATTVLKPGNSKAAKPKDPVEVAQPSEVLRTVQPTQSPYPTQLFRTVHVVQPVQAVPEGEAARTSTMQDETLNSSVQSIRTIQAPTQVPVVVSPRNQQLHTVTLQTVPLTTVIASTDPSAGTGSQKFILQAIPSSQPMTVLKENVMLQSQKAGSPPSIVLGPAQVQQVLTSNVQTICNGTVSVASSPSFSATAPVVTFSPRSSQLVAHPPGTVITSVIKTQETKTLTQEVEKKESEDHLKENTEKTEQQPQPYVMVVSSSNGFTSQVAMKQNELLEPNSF
# Outline: as §1
# EHF = biological target: T5, EHF (Homo sapiens, UniProt Q9NZC4 1-300); settings: protein: recombinant; tags: N-terminal GST; dsDNA, one strand shown
# T5 sequence: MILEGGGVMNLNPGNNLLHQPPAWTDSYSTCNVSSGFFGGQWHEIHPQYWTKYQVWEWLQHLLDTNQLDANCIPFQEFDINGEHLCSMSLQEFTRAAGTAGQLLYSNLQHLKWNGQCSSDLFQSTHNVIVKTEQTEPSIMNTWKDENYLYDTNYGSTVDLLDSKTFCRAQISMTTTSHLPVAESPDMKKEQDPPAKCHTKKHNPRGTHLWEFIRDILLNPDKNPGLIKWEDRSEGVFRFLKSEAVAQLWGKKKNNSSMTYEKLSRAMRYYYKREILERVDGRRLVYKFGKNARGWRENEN
# Outline: as §1
# SPI1 = SPI1 (Homo sapiens, UniProt P17947 1-270); settings: protein: recombinant; tags: N-terminal GST; dsDNA, one strand shown
# Outline: as §1
# SPIB = SPIB (Homo sapiens, UniProt Q01892 1-262); settings: protein: recombinant; tags: N-terminal GST; dsDNA, one strand shown
# Chain of SPIB (Q01892 whole entry): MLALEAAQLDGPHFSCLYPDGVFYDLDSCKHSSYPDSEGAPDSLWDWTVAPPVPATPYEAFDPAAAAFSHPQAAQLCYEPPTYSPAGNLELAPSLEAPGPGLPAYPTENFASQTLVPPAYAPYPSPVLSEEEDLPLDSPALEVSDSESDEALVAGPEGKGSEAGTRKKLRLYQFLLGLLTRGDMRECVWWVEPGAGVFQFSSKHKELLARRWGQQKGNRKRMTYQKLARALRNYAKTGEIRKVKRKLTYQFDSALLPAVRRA
# Outline: as §1
# ELK3 = biological target: T6, ELK3 (Homo sapiens, UniProt P41970 1-407); settings: protein: recombinant; tags: N-terminal GST; dsDNA, one strand shown
# T6 sequence: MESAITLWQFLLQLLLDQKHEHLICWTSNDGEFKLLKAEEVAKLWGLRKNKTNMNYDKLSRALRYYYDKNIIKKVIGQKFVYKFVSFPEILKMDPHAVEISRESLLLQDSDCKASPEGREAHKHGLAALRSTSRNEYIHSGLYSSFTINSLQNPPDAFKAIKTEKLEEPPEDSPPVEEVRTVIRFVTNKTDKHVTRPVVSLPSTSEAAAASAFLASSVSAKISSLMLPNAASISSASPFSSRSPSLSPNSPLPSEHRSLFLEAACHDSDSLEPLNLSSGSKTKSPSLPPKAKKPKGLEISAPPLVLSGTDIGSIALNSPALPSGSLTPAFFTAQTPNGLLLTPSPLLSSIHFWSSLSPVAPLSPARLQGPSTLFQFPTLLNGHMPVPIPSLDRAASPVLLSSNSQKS
# Outline: as §1
# FEV = biological target: T7, FEV (Homo sapiens, UniProt Q99581 1-238); settings: protein: recombinant; tags: N-terminal GST; dsDNA, one strand shown
# T7 sequence: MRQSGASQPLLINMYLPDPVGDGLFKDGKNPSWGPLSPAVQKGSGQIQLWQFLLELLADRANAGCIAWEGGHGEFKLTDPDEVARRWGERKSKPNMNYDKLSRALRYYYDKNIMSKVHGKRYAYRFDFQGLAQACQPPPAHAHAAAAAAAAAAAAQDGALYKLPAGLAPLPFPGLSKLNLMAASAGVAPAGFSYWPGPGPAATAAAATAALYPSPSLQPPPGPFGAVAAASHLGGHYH
# Outline: as §1
# ETV5 = ETV5 (Homo sapiens, UniProt P41161 1-510); settings: protein: recombinant; tags: N-terminal GST; dsDNA, one strand shown
# Chain of ETV5 (P41161 whole entry): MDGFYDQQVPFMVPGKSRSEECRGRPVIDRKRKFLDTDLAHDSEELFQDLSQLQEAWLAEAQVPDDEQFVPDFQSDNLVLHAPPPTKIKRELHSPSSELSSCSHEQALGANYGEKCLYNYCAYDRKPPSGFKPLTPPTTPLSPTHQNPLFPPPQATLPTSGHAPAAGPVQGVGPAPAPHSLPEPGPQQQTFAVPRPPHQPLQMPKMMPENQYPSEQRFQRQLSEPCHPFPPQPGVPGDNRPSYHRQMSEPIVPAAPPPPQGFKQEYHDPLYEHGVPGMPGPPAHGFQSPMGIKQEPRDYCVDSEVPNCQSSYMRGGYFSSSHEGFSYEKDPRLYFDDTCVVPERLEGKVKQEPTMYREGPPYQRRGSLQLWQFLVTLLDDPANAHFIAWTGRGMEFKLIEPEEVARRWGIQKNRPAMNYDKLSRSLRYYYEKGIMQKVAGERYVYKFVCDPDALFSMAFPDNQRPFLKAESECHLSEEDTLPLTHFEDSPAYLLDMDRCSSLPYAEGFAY
# Outline: as §1
# HSF1 = HSF1 (Homo sapiens, UniProt Q00613 1-529); settings: protein: recombinant; tags: N-terminal GST; chain copies: 3; dsDNA, one strand shown
# Chain of HSF1 (Q00613 whole entry): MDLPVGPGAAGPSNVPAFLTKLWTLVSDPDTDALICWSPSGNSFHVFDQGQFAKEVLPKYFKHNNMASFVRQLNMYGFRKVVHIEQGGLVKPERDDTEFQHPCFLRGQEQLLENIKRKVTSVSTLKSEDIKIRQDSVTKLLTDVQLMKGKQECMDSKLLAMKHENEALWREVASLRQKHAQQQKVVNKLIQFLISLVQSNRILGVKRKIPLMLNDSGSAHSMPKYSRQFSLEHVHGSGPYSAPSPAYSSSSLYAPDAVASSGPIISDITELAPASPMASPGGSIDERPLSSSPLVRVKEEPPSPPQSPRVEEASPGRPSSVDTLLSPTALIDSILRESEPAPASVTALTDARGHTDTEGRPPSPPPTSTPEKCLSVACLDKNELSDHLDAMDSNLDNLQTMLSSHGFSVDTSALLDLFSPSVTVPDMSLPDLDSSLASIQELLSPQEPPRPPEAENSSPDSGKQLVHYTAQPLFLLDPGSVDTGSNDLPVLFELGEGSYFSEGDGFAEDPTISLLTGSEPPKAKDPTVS
# Outline: as §1
# SPIC = biological target: T8, SPIC (Homo sapiens, UniProt Q8N5J4 1-248); settings: protein: recombinant; tags: N-terminal GST; dsDNA, one strand shown
# T8 sequence: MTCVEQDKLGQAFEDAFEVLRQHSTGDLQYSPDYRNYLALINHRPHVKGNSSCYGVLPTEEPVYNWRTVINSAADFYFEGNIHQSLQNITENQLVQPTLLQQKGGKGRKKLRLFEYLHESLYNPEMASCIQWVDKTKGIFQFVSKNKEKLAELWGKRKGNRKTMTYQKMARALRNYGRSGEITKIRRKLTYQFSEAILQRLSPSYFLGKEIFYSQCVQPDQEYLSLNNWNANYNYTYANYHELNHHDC
# Outline: as §1
# ELF4 = ELF4 (Homo sapiens, UniProt Q99607 1-663); settings: protein: recombinant; tags: N-terminal GST; dsDNA, one strand shown
# Chain of ELF4 (Q99607 whole entry): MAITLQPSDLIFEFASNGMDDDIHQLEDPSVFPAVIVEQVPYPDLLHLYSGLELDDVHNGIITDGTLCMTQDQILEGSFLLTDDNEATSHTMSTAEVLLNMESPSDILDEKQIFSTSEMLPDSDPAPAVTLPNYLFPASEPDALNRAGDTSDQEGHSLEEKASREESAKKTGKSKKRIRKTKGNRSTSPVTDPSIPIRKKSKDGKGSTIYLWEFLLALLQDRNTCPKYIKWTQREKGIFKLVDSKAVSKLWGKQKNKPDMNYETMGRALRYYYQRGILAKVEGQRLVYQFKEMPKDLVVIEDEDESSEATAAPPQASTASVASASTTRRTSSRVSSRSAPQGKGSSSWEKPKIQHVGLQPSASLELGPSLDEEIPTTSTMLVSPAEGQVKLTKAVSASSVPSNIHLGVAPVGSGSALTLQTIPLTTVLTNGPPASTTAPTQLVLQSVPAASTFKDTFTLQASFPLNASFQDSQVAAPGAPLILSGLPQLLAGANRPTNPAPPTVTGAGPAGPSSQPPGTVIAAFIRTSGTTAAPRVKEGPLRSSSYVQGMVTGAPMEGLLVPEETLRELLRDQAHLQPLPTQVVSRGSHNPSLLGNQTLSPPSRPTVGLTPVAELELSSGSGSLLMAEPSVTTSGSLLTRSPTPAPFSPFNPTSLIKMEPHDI
# Outline: as §1
# ELK4 = biological target: T9, ELK4 (Homo sapiens, UniProt P28324-2 1-405); settings: protein: recombinant; tags: N-terminal GST; dsDNA, one strand shown
# T9 sequence: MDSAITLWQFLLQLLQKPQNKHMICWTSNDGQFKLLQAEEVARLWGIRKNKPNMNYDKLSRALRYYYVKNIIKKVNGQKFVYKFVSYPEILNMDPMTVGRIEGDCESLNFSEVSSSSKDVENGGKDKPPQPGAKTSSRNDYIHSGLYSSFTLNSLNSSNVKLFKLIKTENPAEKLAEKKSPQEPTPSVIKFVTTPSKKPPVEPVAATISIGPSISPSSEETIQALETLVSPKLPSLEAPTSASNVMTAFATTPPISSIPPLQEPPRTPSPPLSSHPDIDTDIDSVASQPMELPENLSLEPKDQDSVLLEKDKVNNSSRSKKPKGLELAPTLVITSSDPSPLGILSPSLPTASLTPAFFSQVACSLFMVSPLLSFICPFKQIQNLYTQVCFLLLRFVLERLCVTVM
# Outline: as §1
# ETV2 = biological target: T10, ETV2 (Homo sapiens, UniProt O00321 1-342); settings: protein: recombinant; tags: N-terminal GST; dsDNA, one strand shown
# T10 sequence: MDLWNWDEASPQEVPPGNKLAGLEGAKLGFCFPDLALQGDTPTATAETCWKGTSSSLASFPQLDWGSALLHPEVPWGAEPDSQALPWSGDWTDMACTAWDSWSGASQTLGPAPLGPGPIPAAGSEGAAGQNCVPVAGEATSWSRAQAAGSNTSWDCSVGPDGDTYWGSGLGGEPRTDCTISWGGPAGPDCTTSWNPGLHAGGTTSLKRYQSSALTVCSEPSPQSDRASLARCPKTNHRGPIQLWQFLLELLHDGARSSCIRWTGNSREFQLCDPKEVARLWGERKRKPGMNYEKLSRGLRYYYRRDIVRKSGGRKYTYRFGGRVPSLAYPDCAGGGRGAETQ
# Outline: as §1
# ELF3 = biological target: T11, ELF3 (Homo sapiens, UniProt P78545 1-371); settings: protein: recombinant; tags: N-terminal GST; dsDNA, one strand shown
# T11 sequence: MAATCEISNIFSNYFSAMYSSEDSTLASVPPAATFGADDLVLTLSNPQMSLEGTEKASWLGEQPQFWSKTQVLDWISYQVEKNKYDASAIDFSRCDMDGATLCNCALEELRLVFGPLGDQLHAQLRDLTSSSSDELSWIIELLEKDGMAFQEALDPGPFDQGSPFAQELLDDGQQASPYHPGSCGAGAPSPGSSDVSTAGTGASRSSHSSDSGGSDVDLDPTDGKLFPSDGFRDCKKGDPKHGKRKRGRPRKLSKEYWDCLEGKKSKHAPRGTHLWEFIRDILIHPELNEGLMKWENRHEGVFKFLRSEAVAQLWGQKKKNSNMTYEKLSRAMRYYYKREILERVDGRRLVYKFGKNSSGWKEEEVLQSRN
# Outline: as §1
# CRX = CRX (Homo sapiens, UniProt O43186 1-299); settings: protein: recombinant; tags: N-terminal GST; dsDNA, one strand shown
# Chain of CRX (O43186 whole entry): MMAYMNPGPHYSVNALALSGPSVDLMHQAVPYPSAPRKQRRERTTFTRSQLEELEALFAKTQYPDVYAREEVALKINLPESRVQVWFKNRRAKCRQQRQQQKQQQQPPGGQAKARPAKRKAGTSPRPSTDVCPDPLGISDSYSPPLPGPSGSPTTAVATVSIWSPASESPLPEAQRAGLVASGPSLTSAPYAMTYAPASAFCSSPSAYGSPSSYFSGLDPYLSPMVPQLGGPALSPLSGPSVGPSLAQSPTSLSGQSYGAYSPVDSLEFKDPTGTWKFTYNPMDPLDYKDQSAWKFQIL
# Outline: as §1
# ETV1 = ETV1 (Homo sapiens, UniProt P50549 1-477); settings: protein: recombinant; tags: N-terminal GST; dsDNA, one strand shown
# Chain of ETV1 (P50549 whole entry): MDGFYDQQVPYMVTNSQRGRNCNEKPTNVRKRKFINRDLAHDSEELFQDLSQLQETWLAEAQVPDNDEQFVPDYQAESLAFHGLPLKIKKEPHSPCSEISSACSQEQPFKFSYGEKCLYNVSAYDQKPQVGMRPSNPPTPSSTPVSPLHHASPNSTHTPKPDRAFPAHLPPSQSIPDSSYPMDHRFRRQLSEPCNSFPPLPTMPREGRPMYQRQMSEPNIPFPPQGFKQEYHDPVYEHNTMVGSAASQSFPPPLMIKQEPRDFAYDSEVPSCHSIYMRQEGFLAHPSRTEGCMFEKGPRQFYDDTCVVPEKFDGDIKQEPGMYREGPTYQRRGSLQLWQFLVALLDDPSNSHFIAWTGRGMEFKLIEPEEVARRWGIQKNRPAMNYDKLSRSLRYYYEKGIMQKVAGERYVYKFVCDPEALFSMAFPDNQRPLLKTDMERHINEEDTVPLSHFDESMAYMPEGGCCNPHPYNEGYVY
# Outline: as §1
sequence,measurement,setting,value
TCAAAA,binding signal,FLI1,"1.12 fold enrichment (6-mer frequency, TF over GST control)"
same,binding signal,ELK1,"1.12 fold enrichment (6-mer frequency, TF over GST control)"
same,binding signal,GABPA,"1.23 fold enrichment (6-mer frequency, TF over GST control)"
same,binding signal,ERG,"1.14 fold enrichment (6-mer frequency, TF over GST control)"
same,binding signal,ELF1,"1.19 fold enrichment (6-mer frequency, TF over GST control)"
same,binding signal,EHF,"1.1 fold enrichment (6-mer frequency, TF over GST control)"
same,binding signal,SPI1,"1.3 fold enrichment (6-mer frequency, TF over GST control)"
same,binding signal,SPIB,"1.15 fold enrichment (6-mer frequency, TF over GST control)"
same,binding signal,ELK3,"1.17 fold enrichment (6-mer frequency, TF over GST control)"
same,binding signal,FEV,"1.13 fold enrichment (6-mer frequency, TF over GST control)"
same,binding signal,ETV5,"1.17 fold enrichment (6-mer frequency, TF over GST control)"
same,binding signal,HSF1,"1.19 fold enrichment (6-mer frequency, TF over GST control)"
same,binding signal,SPIC,"1.24 fold enrichment (6-mer frequency, TF over GST control)"
same,binding signal,ELF4,"1.22 fold enrichment (6-mer frequency, TF over GST control)"
same,binding signal,ELK4,"1.25 fold enrichment (6-mer frequency, TF over GST control)"
same,binding signal,ETV2,"1.23 fold enrichment (6-mer frequency, TF over GST control)"
same,binding signal,ELF3,"1.39 fold enrichment (6-mer frequency, TF over GST control)"
same,binding signal,CRX,"1.28 fold enrichment (6-mer frequency, TF over GST control)"
same,binding signal,ETV1,"1.23 fold enrichment (6-mer frequency, TF over GST control)"
